# Experimental data: PubChem BioAssay (NCATS)
# Results filed as inconclusive are left out. Entries that show only a call come without a potency. Active and inactive are the calls of the source. Calls follow the shape of the dose curve; as a rule, active = well fitted inhibition curve with a large enough effect; inconclusive = small, poorly fitted or top-dose-only effect; inactive = flat fitted curve, though single readings scatter.
# Biological target: Calcium and integrin-binding protein 1 (Homo sapiens) (UniProt Q99828)
# Assay: Primary qHTS for Identification of Calcium Integrin Binding Protein 1 (CIB1) Competitor (AID 1508620);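 also: GST tagged CIB1 binding a fluorescein labelled alphaIIb integrin peptide tracer; top concentration of the series differs between compounds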
# Settings: CIB1-GST / FITC-alphaIIb peptide fluorescence polarization; series mostly up to 114 µM
# From the text: Assay Provider: Ulhas P. Naik, PhD Sidney Kimmel Medical College Thomas Jefferson University, Philadelphia, PA Primary function of platelets is to maintain hemostasis. At the site of vascular injury, platelets adhere to adhesive proteins such as collagen and von Willebrand factor. Adherent platelets are activated and generate soluble platelet agonists such as thrombin, ADP and thromboxane A2. Following exposure of circulating platelets to these agonists, results in platelet shape change, granule secretion and activation of platelet integrin alphaIIb-beta3. Ligand binding to activated integrin alphaIIb-beta3 triggers outside-in signaling, leading to platelet aggregation, stabilization of platelet plug, and clot retraction. Upon atherosclerotic plaque rupture also causes platelet plug formation, which underlies a number of cardiovascular diseases such as myocardial infraction and stroke. A number of anti-platelet drugs such as aspirin, clopidogrel, prasugrel, vorapaxar, and eptifibatide are currently available to prevent the thrombotic complications. However, these anti-platelet agents have several limitations including inherent variability in individual responses, developing resistance, and serious bleeding side effects. For these reasons they are not suitable for long-term protection. Based on the experiences with current anti-platelet drugs, it appears that the most useful therapeutic approach is to intersect the secondary responses such as integrin outside-in signaling or recruitment of platelets by TxA2 and secreted ADP. Compounds, which can largely preserve the primary hemostatic function of platelets but inhibit secondary response will be most desired therapeutic agents for treatment of cardiovascular disease. CIB1 is a calcium integrin binding protein, which specifically interact with the alphaIIb subunit of integrin alphaIIb-beta3. Binding of CIB1 to alphaIIb regulates the outside-in signaling in platelets, which is needed for thrombus stabilization and thrombus growth. […] Therefore, we propose that discovery of a small molecule that can prevent the association of CIB1 and alphaIIb-beta3 will be a potential anti-platelet agent that can block the thrombus formation without undue effect on hemostasis. Reference: [1] Naik MU, Nigam A, Manrai P, et al. CIB1 deficiency results in impaired thrombosis: the potential role of CIB1 in outside-in signaling through integrin alpha IIb beta 3. J Thromb Haemost.
# PROTOCOL TABLES SEQUENCE No. (1, 2, 3, etc.); […] (e.g., Cells, Incubation, Reagent, etc.); VALUE and DESCRIPTION. 1; Reagent; 3 uL; Protein or buffer (4/3x) 2; Compound; 46 nL; Control inhibitor / compound library 3; Time; 15 min; Room temperature incubation 4; Reagent; 1 uL; Fluorescent labeled peptide (4x) 5; Time; 1000 rpm; Centrifuge 6; Time; 15 min; Room temperature incubation 7; Detection; Ex 480/ Em 540; ViewLux Fluorescence Read NOTES (numbers refer to sequence above) 1; Protein Mixture: C1B1-GST (final concentrations of 1 uM). […] 3; Room temperature incubation. 4; Fluorescent Labeled Peptide: FITC-aIIb (final concentration of 100 nM). Sequence of alphaIIb peptide: Acetyl-[…]-FITC (purity is 95.83%). 5; Centrifuge 1000 rpm (164 g) for 15 seconds. 6; Room temperature incubation. 7; ViewLux Fluorescent Polization Read: excitation = 480(20) / emission = 540(25) S and P; FITC Dichroic mirror.
# Calcium and integrin-binding protein 1 (Homo sapiens), sequence (Q99828 whole entry, looked up): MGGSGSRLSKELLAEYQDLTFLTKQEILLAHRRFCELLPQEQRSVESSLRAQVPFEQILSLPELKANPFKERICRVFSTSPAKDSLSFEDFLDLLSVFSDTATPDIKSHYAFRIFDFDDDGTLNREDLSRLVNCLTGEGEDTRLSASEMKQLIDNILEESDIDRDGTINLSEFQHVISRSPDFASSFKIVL
row,SMILES,Potency
1,COc1ccc(OC)c(-c2nnc3n2N=C(c2ccc(OC)c(OC)c2)CS3)c1,inactive
2,Cc1cccc(CNc2ncnc3ccc(-c4cccc(C)c4)cc23)c1,inactive
3,COc1cccc(CCC(=O)NCCc2nc3ccccc3n2CCOc2ccc(C)cc2)c1,inactive
4,C#Cc1nc(Nc2cccc(Cl)c2)nc(NC2CCCC2)n1,inactive
5,COc1ccc(OC)c(NC(=O)c2ccccc2OC(C)=O)c1,inactive
6,CCn1cnc2c(Nc3ccc(CCC(=O)N=C(N)N)cc3)nc(C#N)nc21,inactive
7,CN1CCCC1CCNc1ncnc2ccc(-c3ccc4c(c3)OCO4)cc12 (stereo not given),inactive
8,Cc1nnc(-c2cnn(C)c2N)n1Cc1cncn1C,inactive
9,O=S(=O)(Nc1cccc2cccnc12)c1ccc(Br)cc1,inactive
10,NNc1ccc(NC(=O)c2cccs2)cn1,inactive
11,CC(C)(C)OC(=O)N1CCN(c2ccc(NCc3occc3-c3ccc(C#N)cc3)cc2)CC1,inactive
12,Oc1ccc(CNc2ccc(F)cc2Cl)c2cccnc12,inactive
13,O=c1c2ccccc2nc2sc(Nc3cccc(Cl)c3)nn12,inactive
14,COc1ccc(C2=Nn3c(nnc3-c3ccccc3C)SC2)cc1,inactive
15,O=C(Cc1nnc(-c2nc3ccccc3[nH]2)o1)Nc1cc(C(F)(F)F)ccc1Cl,inactive
16,O=C1CCc2cc(S(=O)(=O)Nc3ccc(Cl)cc3)ccc2N1,inactive
17,O=S(=O)(Nc1cccc2cccnc12)c1ccccc1O,inactive
18,CC(=O)Nc1ccc(S(=O)(=O)N2CCN(S(=O)(=O)c3c(F)cccc3F)CC2)cc1,inactive
19,COc1cccc(CNc2ccc(S(=O)(=O)Nc3ccc(C)nc3)cc2)c1O,inactive
20,C=CCNc1oc(-c2cccc(F)c2)nc1C#N,inactive

row,SMILES,Potency
1,CCOc1ccc(CCN(C)C(=O)c2cc3sccc3n2Cc2ccccc2)cc1OCC,inactive
2,O=c1c2ccccc2nc2sc(Nc3cccc(-c4ccncc4)c3)nn12,inactive
3,Cc1cc(C)nc(NC(=S)N2CCN(c3ncnc4ccccc34)CC2)c1,inactive
4,Cc1ccc(C2=NN(CC(=O)N(C)C(C)c3ccco3)C(=O)C2)cc1 (stereo not given),inactive
5,COc1ccc(-c2nc3ccccc3c(=O)n2Cc2ccccc2)cc1OCc1ccc(NC(C)=O)cc1,inactive
6,COc1ccc(C(=O)Nc2ccc(-c3nc4ccccc4[nH]3)cc2)cc1Br,inactive
7,Cc1ccc2nc3sc(C(=O)NC4CCC(O)CC4)cc3cc2c1 (stereo not given),inactive
8,O=S(=O)(c1ccc2c(c1)OCCO2)N1CCN(S(=O)(=O)c2ccco2)CC1,inactive
9,CC(C)(C)OC(=O)Cc1nnc(C(C(=O)OCc2ccccc2)c2ccccc2)s1 (stereo not given),inactive
10,CCOC(=O)c1ccc(-n2cccc2/C=C2\NC(=O)NC2=O)cc1,inactive
11,O=C1CCCC2=C1C(c1ccccc1C(F)(F)F)N=C(Nc1nc3ccccc3o1)N2 (stereo not given),inactive
12,O=C(Nc1ncc(Cc2ccc(C(F)(F)F)cc2)s1)c1ncc(-c2ccccc2)[nH]1,inactive
13,Cc1ccc(NS(=O)(=O)c2ccc(Cl)cc2)cc1C,inactive
14,Cc1c(C(=O)NCC2CCCO2)[nH]c2c1C(=O)CC(c1ccco1)C2 (stereo not given),inactive
15,O=[S+]([O-])(c1ccc2c(c1)OCCO2)N1CCN([S+](=O)([O-])c2c(F)cc(Br)cc2F)CC1,inactive
16,CC(=O)Nc1sc2c(c1-c1csc3ccccc13)CCNC2,inactive
17,CC(=O)Nc1sc2c(c1-c1nc3ccccc3s1)CCN(C(C)C)C2,inactive
18,COc1ccc(C2Nc3ccccc3C(=O)N2Cc2ccc(C(C)(C)C)cc2)cc1COc1ccc(NC(C)=O)cc1 (stereo not given),inactive
19,Cc1cc(-c2nnc3n2CCCCC3)c(C)n1-c1ccc([N+](=O)[O-])cc1,inactive
20,c1cncc(CNc2ncnc3ccc(-c4ccc5c(c4)OCCO5)cc23)c1,inactive
